Most compounds without a hit are left out; they make up all but 3.5% or so of the library.
GPR151 ag – activates the human receptor GPR151; PathHunter beta-arrestin GPR151 cells, luminescence; AID 1508602; activation, % at 11.2 µM; 650,000 tested, 1% active; in the data active = activation above about 4.9%;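 note: 0% = median of compound wells and 100% = cells with positive control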
Target sequence (Q8TDV0 whole entry, looked up): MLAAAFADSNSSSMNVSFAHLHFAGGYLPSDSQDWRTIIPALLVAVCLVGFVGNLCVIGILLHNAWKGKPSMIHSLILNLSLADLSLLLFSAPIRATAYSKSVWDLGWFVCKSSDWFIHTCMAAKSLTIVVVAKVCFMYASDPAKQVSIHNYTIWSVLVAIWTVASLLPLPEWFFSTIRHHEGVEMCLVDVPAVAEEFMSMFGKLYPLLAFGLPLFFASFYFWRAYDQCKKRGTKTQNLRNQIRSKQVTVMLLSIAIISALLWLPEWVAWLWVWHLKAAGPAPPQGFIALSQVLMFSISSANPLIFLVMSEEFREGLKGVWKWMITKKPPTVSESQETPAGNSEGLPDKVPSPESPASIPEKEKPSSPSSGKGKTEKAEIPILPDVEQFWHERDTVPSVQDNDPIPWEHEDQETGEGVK
TEAD-YAP inh – TEAD-YAP interaction inhibition. AID 1259422. 640,000 tested, 1.4% active. HEK-TIYL cells, TEAD-Gal4/YAP UAS-luciferase luminescence. inhibition, % at 9.12 µM; in the data active = inhibition above about 32%;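 note: 0% = median of test compound wells and 100% = reference inhibitor wells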
MITF inh – inhibitors of human MITF; O75030; AlphaScreen MITF homodimerization, bead proximity signal; inhibition, % at 2.6 µM; 650,000 tested, 0.91% active; AID 1259374; in the data active = inhibition above about 50%;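 note: 0% = vehicle wells with protein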
FBW7 act – activators of human E3 ligase FBW7 | AlphaScreen FBW7–phospho-cyclin E peptide binding, activator screen | 650,000 tested, 0.13% active | normalized activity (activation), % at 26.1 µM; in the data active = normalized activity above about 1.9%;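 note: purified mutant Fbw7 with reduced substrate affinity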
GPR151 conf act – confirmation of human GPR151 activators; 6,700 tested, under 10 active; AID 1508609; shares compounds with GPR151 ag; activation, % at 11.2 µM; GPR151 PathHunter beta-arrestin cells, luminescence, 90 min; % of EA-reagent control over plate median;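 active = mean percent activation across replicates above the confirmation screen cutoff of 4.91%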
GPR119 counter – counter-screen for GPR151 activators: effect on human GPR119. 6,700 tested, 0.3% active. activation, % at 11.2 µM. GPR119 PathHunter beta-arrestin cells, luminescence, 90 min; 0 = compound-well median, 100 = enzyme-acceptor control. shares compounds with GPR151 ag;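 active = mean percent activation in the counterscreen above 29.09%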;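 note: counterscreen on off-target GPR119 to flag nonselective hits from the GPR151 activator screen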
An asterisk follows results filed as active; . = no result given.

SMILES	GPR151 ag	TEAD-YAP inh	MITF inh	FBW7 act	GPR151 conf act	GPR119 counter
Cn1c(=O)c2c(SCCC3OCCO3)nc(C3CCCCC3)nc2n(C)c1=O	7.9*	-3.9	-15.2	-0.2	3.3	8.3
COc1cccc(OC)c1C(=O)Nc1cccc(-c2nn3c(C)nnc3s2)c1	-0.1	15.8	-12.0	-0.1	.	.
O=C(Cn1ncn2nc(-c3cccs3)cc2c1=O)NC1CCN(Cc2ccccc2)CC1	12.9*	-5.6	-3.8	-0.1	1.0	-5.9
COc1cc(CN2CCc3nnc(C4CCCO4)n3CC2)cc(OC)c1OC (stereo not drawn)	-0.4	2.5	-6.7	-0.1	.	.
COc1ccc(NC(=O)c2cc(-c3ccccc3O)no2)cc1OC	5.5*	-8.4	-11.2	-0.1	0.1	-12.7
O=C(Nc1cccc(Cl)c1)c1cccc2nc3ccccc3nc12	-0.6	-4.0	15.4	0.8	.	.
O=S(=O)(NCc1cccs1)c1ccc(-c2ccc(S(=O)(=O)NCc3cccs3)cc2)cc1	0.2	4.2	-4.5	0.1	.	.
Cc1sc2nc(C(C)C)n3c(=O)n(CCN4CCCC4)nc3c2c1C	11.2*	8.0	-2.3	-0.4	0.1	3.3
COc1ccc(C(=O)NCC(=O)OCc2cc(=O)oc3cc4c(cc23)CCC4)cc1OC	0.1	3.3	-2.4	-0.1	.	.
Cn1c(=O)n(C)c2cc(S(=O)(=O)Nc3cccc(C(F)(F)F)c3)ccc21	5.1*	0.7	-11.6	-0.2	-0.6	7.0
Cc1cc(C)n(-c2ccc(C(=O)OCC(=O)c3ccccc3)cc2)n1	0.9	2.0	0.0	0.0	.	.
CN(C)c1cccc(Nc2nc(Nc3ccccc3)c3ncn(-c4ccsc4)c3n2)c1	5.6*	-66.8	9.1	0.2	-0.5	-8.4
CCOc1cc(-c2nnc(SCC(=O)Nc3cccc(OC)c3)nc2-c2ccc(OC)c(OCC)c2)ccc1OC	-1.2	-5.1	4.8	0.3	.	.
CCN(CC)c1ncnc2sc(C(=O)Nc3ccc(C)c(F)c3)c(C)c12	9.1*	0.7	11.9	0.0	-0.6	1.4
N[C@H](Cc1cc(F)cc(F)c1)c1nc2ccc(-c3ccncc3)cc2[nH]1	-0.1	-5.9	6.7	-1.4	.	.
CCN(CC)C(=O)C1CCCN(Cc2ccc(C)o2)C1 (stereo not drawn)	0.4	14.6	38.9	-0.1	.	.
O=S(=O)(Cc1cccc(F)c1)NCC1(CO)CC1	-0.2	-5.3	7.2	0.0	.	.
CCOC(=O)c1ccc(NC(=O)CN2C(=O)C(CC)SC(CC)C2=O)cc1 (stereo not drawn)	6.4*	1.5	9.3	0.2	-0.1	6.5
C/C(=N/NC(N)=S)c1ccccc1[N+](=O)[O-]	5.6*	5.8	-2.4	0.1	-0.7	-8.1
O=C(CSc1ccc2nnc(-c3ccccc3)n2n1)NC1CCCC1	-0.4	6.3	9.8	0.9	.	.
O=C(NCCCN1CCOCC1)c1ccc(N2CC3CC(C2)c2cccc(=O)n2C3)c(NC(=O)c2cccs2)c1 (stereo not drawn)	-0.9	-9.7	-17.3	0.0	.	.
CCCCn1c(SCc2cccc([N+](=O)[O-])c2)nc2ccsc2c1=O	1.4	1.9	-15.1	0.1	.	.
CCCCCCC1=NN(C(=O)C2CC2)C(O)(C(F)(F)F)C1 (stereo not drawn)	1.3	0.9	12.8	0.1	.	.
CN1CCC(N(C(=O)CCC(=O)O)C2CC2)CC1	8.8*	4.0	-3.2	-0.2	-0.9	-7.6
OC(CNC1CCCC1)COCc1ccccc1Cl (stereo not drawn)	0.3	5.3	26.1	-0.1	.	.
SMILES	GPR151 ag	TEAD-YAP inh	MITF inh	FBW7 act	GPR151 conf act	GPR119 counter
O=C(CCCCCCN1C(=O)c2ccccc2C1=O)NN(c1ccccc1)c1ccccc1	6.2*	-3.4	8.8	0.0	0.9	5.9
O=C(Cc1c(O)c2ccccc2[nH]c1=O)NCCO	0.5	3.1	-1.8	-0.1	.	.
COc1ccc(C(=O)NNC(=O)CCn2c3c(c4ccccc42)CCCC3)cc1OC	-0.8	-2.7	-3.3	-0.2	.	.
COC(=O)Cn1c2cc(OC)c(OC)cc2c2nc(=O)cc(C)n21	8.8*	7.2	8.6	-0.1	0.3	3.2
c1ccc(-n2cnc3c(NCCN4CCOCC4)nc(Nc4ncccn4)nc32)cc1	0.2	-3.1	-1.3	-0.1	.	.
OCc1ccccc1OCc1cccc2ccccc12	5.3*	-15.8	5.8	0.2	0.3	8.3
C=CCn1nnnc1SCC(=O)c1ccc(Cl)c(Cl)c1	0.1	-19.6	-3.4	-0.1	.	.

Screening data (PubChem)
